According to ChEMBL document CHEMBL1157539, “Thousands of chemical starting points for antimalarial lead identification” (Nature, 2010):

System: HepG2
Assay: GSK_TCMDC: Percent inhibition of human HepG2 cell line. Test compounds present at 10uM.
Format: functional

Structure (SMILES) | Inhibition [%]
COc1ccc2ncc(F)c(NC(=O)C3CCC(NCc4cc5cc(F)cc(F)c5[nH]4)CC3)c2n1.Cl (stereo unspecified) | 18
CN(Cc1cc(C(F)(F)F)cc(C(F)(F)F)c1)C(=O)C1CNCC1c1ccc(F)cc1.Cl (stereo unspecified) | 1
CC(=O)Nc1ccc(NC(=O)c2cc(-c3ccc(C)cc3O)n[nH]2)cc1 | 0
Cc1cc(C)c(NC(=O)N2CCCN(CCCCCNC(=O)/C=C/c3ccc(Cl)c(Cl)c3)CC2)c(C)c1 | 12
O=C(NCCc1ccc(Cl)c(Cl)c1)C1CCCN(C(=O)c2ccc(O)c(-c3ccc(Cl)c(Cl)c3)c2)C1 (stereo unspecified) | 0
COc1cc(CNC2Cc3ccccc3C2)ccc1Oc1ccc2nc[nH]c2c1.O=C(O)C(F)(F)F | 30
CC(C)N1CCN(C(=O)c2ccc(CNCCCN3CCN(c4ccccc4C(F)(F)F)CC3)s2)CC1.Cl | 32
Cc1cccc(-c2ccc3c(c2)CC(NCc2cccc(-n4ccnc4)c2)C3)c1 (stereo unspecified) | 11
CCCNc1ccc2nccc(CCN3CCC(NCc4ccc5c(n4)NC(=O)CS5)CC3)c2n1 | 24
Cc1[nH]c(C)c(-c2ccc(OCc3ccccc3)cc2)c(=O)c1Br | 19
Cc1ccccc1C(=O)Nc1cccc(-c2nc3ncccn3c2C)c1 | 0
CC1(C)N=C(N)N=C(Nc2ccc(F)c(F)c2)N1.Cl | 59
Cc1cc(N2CCCC2)nc(Nc2ccc(NC(=O)CC(C)C)cc2)n1 | 37
O=C(Nc1cccc(-c2cccc(-c3nc4cc(F)ccc4[nH]3)c2)c1)Nc1ccc2c(c1)OCO2 | 30
Cc1cc(-c2nc3ccc(CN4CCN(C)CC4)cc3[nH]2)nn1Cc1cc(Cl)ccc1OCc1ccccc1.Cl | 3
CCC1CN2CCc3cc(OC)c(OC)cc3C2CC1CC1NCCc2cc(OC)c(OC)cc21.Cl (stereo unspecified) | 42
CCCc1cc(=O)[nH]c(-n2nc(C)cc2NC(=O)c2cc3ccccc3o2)n1 | 39
CN(C)Cc1cccc(-c2ccc(NC(=O)c3ccc4c(=O)n(CCN5CCCCC5)cnc4c3)cc2)c1 | 23
O=C(NCC1Cc2cc(Oc3ccccc3)ccc2O1)c1ccc([N+](=O)[O-])o1 (stereo unspecified) | 83
O=C(NC1CCN(Cc2ccsc2)CC1)c1ccc(-c2cccc(C(F)(F)F)c2)s1.O=C(O)C(F)(F)F | 48
O=C(Nc1cccc(-c2ccc(-c3nc4cc(C(F)(F)F)ccc4[nH]3)cc2)c1)c1csnn1 | 23
CN(CCCCCN1CCC(NC(=O)Nc2ccc(Oc3ccccc3)cc2)C1)C(=O)/C=C/c1ccc(Cl)c(Cl)c1 (stereo unspecified) | 50
CCn1c(-c2cc(C)on2)nc2cnc(Oc3ccc(C(=O)N4CC(=O)N(C)C4C(C)(C)C)cc3)cc21 (stereo unspecified) | 44
CO/C(=C\C=C\c1cc2cc(Cl)c(Cl)cc2[nH]1)C(=O)NCCCN(C)CCN(C)c1ccccc1 | 38
CCn1c(C2CCN(CCC3CCN(C(=O)/C=C/c4ccc(Cl)c(Cl)c4)CC3)CC2)nc2ccccc21 | 17
CCCC[C@H](NC(=O)O[C@H](COc1ccc(OCc2ccccc2)cc1)C(C)(C)C)C(=O)C(=O)Nc1cc[nH]n1 | 21
